Here are results for twelve compounds from PubChem BioAssay (NCI).

SMILES strings stand for the structures. Several values for one entry are separate records, joined by “and”; a condition that tells them apart may be missing. Equal values may be shown once. The panel holds about 83,000 compounds, 20% with a hit somewhere; the sample as a whole holds those more often.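 Assay: single dose, 48 h. Readout: percent growth (0 = no net growth; negative = cell death). Active: <10.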 A number with no mark means an inactive call. Activity calls are given as the source filed them.

Some test systems named below: SK-MEL-2 melanoma; EKVX NSCLC; SN12C renal; UO-31 renal; TK-10 renal; ACHN renal; CAKI-1 renal; A498 renal; CCRF-CEM leukemia; MOLT-4 leukemia.
Holding throughout (test): NCI-60 one-dose screen, 48 h (100 = growth as untreated, 0 = no growth, -100 = all killed)
What all share (details): 10 µM unless noted

Take `O=C(Nc1ccccc1)Oc1c(Cl)c(Cl)c(Cl)c(Cl)c1Cl`: the growth is 95.6% and 101% in the assay on SK-MEL-2 melanoma; 97.7% and 87.2% in the assay with EKVX NSCLC; 99.4% and 92.7% in the assay on SN12C renal; 73.9% and 83.2% with UO-31 renal; 100% in the assay with TK-10 renal; 99.1% and 93.6% in the assay on ACHN renal. Further, the growth with CAKI-1 renal is 93.1% and 89.7%; with A498 renal, 95.9% and 76.8%; in the assay with CCRF-CEM leukemia it was 93.6% and 101%; in the assay on MOLT-4 leukemia it was 90.8% and 96.1%.

On to `CN(C)c1ccc(/C=N/N=C(\C#N)[S][Sn]([Cl])([c]2ccccc2)[c]2ccccc2)cc1`, for which the growth was 40.3% in the assay with SK-MEL-2 melanoma; 44% in the assay on EKVX NSCLC; 28.8% in the assay with SN12C renal; -0.649% (active) in the assay with UO-31 renal; -24.1% (active) in the assay on TK-10 renal; -51% (active) in the assay with ACHN renal. Besides, the growth was 46.4% in the assay on CAKI-1 renal, 32% with A498 renal, -20.2% (active) with CCRF-CEM leukemia and 6.2% (active) in the assay on MOLT-4 leukemia.

On to `O=[N+]([O-])c1ccc2c(N=Nc3ccc4ccccc4c3O)c(O)cc(S(=O)(=O)O)c2c1`, for which the growth was 102% in the assay with SK-MEL-2 melanoma; 95.2% in the assay with EKVX NSCLC; 99.4% in the assay on SN12C renal; 62.6% in the assay on UO-31 renal; 91.6% in the assay on TK-10 renal; 78.7% in the assay on ACHN renal. In addition, the growth in the assay with CAKI-1 renal is 60.1%; in the assay with A498 renal, 108%; with CCRF-CEM leukemia, 63.6%; in the assay with MOLT-4 leukemia it was 91.7%.

In the case of `N#CSCc1c(Cl)cccc1Cl`, the growth is 102% with SK-MEL-2 melanoma; 103% in the assay with EKVX NSCLC; 93.3% in the assay with SN12C renal; 40.2% in the assay with UO-31 renal; 101% in the assay with TK-10 renal; 49.9% in the assay with ACHN renal. Besides, the growth in the assay with CAKI-1 renal was 47.7%; in the assay with A498 renal, 85.1%; in the assay with CCRF-CEM leukemia, 44.1%; in the assay with MOLT-4 leukemia, 90.9%.

With `O=C(CC1(O)C(=O)Nc2c(Cl)ccc(Cl)c21)c1ccc(Cl)cc1Cl` (stereo not given), the growth is 98.9% with SK-MEL-2 melanoma; 85.2% in the assay on EKVX NSCLC; 104% in the assay on SN12C renal; 86.2% in the assay on UO-31 renal; 105% in the assay with TK-10 renal; 107% with ACHN renal. For the same compound, the growth was 93.8% with CAKI-1 renal, 79.7% in the assay with A498 renal, 112% in the assay on CCRF-CEM leukemia and 106% in the assay with MOLT-4 leukemia.

For the compound `N#CC1C(=O)SC2c3ccccc3C(=O)c3ccccc3C12` (stereo not given), the growth was 98.5% in the assay with SK-MEL-2 melanoma; 107% in the assay with EKVX NSCLC; 101% in the assay with SN12C renal; 89.5% with UO-31 renal; 99.5% with TK-10 renal; 114% in the assay on ACHN renal. For the same compound, the growth was 88% in the assay with CAKI-1 renal, 105% in the assay with A498 renal, 95% in the assay with CCRF-CEM leukemia and 99.6% in the assay on MOLT-4 leukemia.

`Nc1ccc(SSc2ccc(N)cc2)cc1`: the growth is 91.6% in the assay with SK-MEL-2 melanoma; 106% in the assay on EKVX NSCLC; 101% in the assay on SN12C renal; 73.6% in the assay on UO-31 renal; 111% in the assay on TK-10 renal; 93.5% in the assay on ACHN renal. Further, the growth in the assay with CAKI-1 renal is 98.5%; in the assay on A498 renal, 103%; in the assay with CCRF-CEM leukemia, 106%; with MOLT-4 leukemia, 96.1%.

With `CC(=O)Nc1cccc2cc(O)ccc12`, the growth in the assay on SK-MEL-2 melanoma was 125% and 101%; in the assay on EKVX NSCLC, 101% and 120% and 99.3%; with SN12C renal, 107% and 94.4% and 97.2%; with UO-31 renal, 94.6% and 89.5% and 75.1%; with TK-10 renal, 123% and 99.7% and 97.9%; in the assay with ACHN renal, 104% and 109% and 100%. Moreover, the growth was 129% and 93.5% in the assay on CAKI-1 renal; 99.2% and 108% and 109% in the assay on A498 renal; 98.1% and 101% and 104% with CCRF-CEM leukemia; 111% and 108% and 98.5% in the assay on MOLT-4 leukemia.

In the case of `OC(CNc1ccnc2cc(Cl)ccc12)CNc1ccnc2cc(Cl)ccc12`, the growth in the assay on SK-MEL-2 melanoma is 104%; in the assay on EKVX NSCLC it was 78.6%; in the assay on SN12C renal, 37.9%; in the assay on UO-31 renal, 88.1%; with TK-10 renal it was 87.5%; in the assay with ACHN renal, 99%. In addition, the growth with CAKI-1 renal was 101%; in the assay on A498 renal, 76.9%; in the assay on CCRF-CEM leukemia, -15.8% (active); with MOLT-4 leukemia it was 12%.

In the case of `CC(C)(C)c1ccc(O)c(C2CCCCC2)c1`, the growth in the assay with SK-MEL-2 melanoma is 89%; in the assay with EKVX NSCLC it was 115%; with SN12C renal, 97.5%; in the assay with UO-31 renal it was 104%; with TK-10 renal it was 92.2%; in the assay with ACHN renal, 103%. The growth with CAKI-1 renal was 116%; in the assay with A498 renal, 107%; in the assay on CCRF-CEM leukemia, 47.9%; in the assay with MOLT-4 leukemia, -31.9% (active).

As to `CCCCCCCCCCCCCCCCOP(=O)([O-])OCC[N+](C)(C)C`, the growth in the assay on SK-MEL-2 melanoma was 56.8%; in the assay on EKVX NSCLC, 46.9%; in the assay on SN12C renal, 34.2%; with UO-31 renal, 19.3%; in the assay on TK-10 renal, -70.3% (active); in the assay with ACHN renal, 36.4%. Moreover, the growth was 16.5% with CAKI-1 renal, 3.51% (active) in the assay on A498 renal, 1.24% (active) with CCRF-CEM leukemia and -19.9% (active) in the assay with MOLT-4 leukemia.

`CC1=CC(O)C2CC1C2(C)C` (stereo not given): the growth is 92.8% in the assay with SK-MEL-2 melanoma; 97.7% and 104% in the assay with EKVX NSCLC; 102% and 108% in the assay on SN12C renal; 93.8% and 73.6% with UO-31 renal; 102% and 98.1% with TK-10 renal; 103% and 118% in the assay with ACHN renal. The growth with CAKI-1 renal was 94.4% and 85.8%; in the assay with A498 renal, 91% and 92.7%; in the assay with CCRF-CEM leukemia, 106% and 105%; in the assay on MOLT-4 leukemia, 91.9% and 93.3%.
